Where “and” joins values, the source holds several entries; their conditions need not be identical. Equal values may be shown once. The whole screen tested about 5,500 compounds, of which about 2,000 (36%) were called active. Inconclusive results (about 18%) are left out. Cut-off read from the data, not from the text of the source: active = normalized growth mostly below about 0.91 (no sharp cut-off); inconclusive = no clear call, values can overlap the other calls; inactive = mostly above about 0.92. Some of the results follow.
Assay: chemical genetic growth profiling, strain panel (AID 1159580);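 note: tested at 20 µM; growth read once vehicle control cultures reached saturation at 30 °C; 1 = growth at the plate median or of vehicle wells; lower values mean less growth of the strain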
Details: growth OD

Measured: normalized growth

C=CCc1ccccc1OCC(O)CNC(C)C (stereo unspecified)
inactive: S. cerevisiae deletion strains, locus YJR066W, strain TOR1, active compounds read low 0.924 | S. cerevisiae deletion strains, locus YJR075W, strain HOC1, active compounds read low 1.01 and 1 | S. cerevisiae deletion strains, locus YKL009W, strain mrt4, active compounds read low 1 | S. cerevisiae deletion strains, locus YKL068W, active compounds read low 1.01 | S. cerevisiae deletion strains, locus YKL085W, strain MDH1 (second series), active compounds read low 1.01 | S. cerevisiae deletion strains, locus YKL085W, strain MDH1, active compounds read low 1.01 | S. cerevisiae deletion strains, locus YKL160W, strain elf1, active compounds read low 1 | S. cerevisiae deletion strains, locus YKL190W, strain CNB1, active compounds read low 1 | S. cerevisiae deletion strains, locus YKR001C, strain vps1, active compounds read low 1.03 | S. cerevisiae deletion strains, locus YKR026C, strain gcn3, active compounds read low 0.988 | S. cerevisiae deletion strains, locus YKR091W, strain srl3, active compounds read low 0.997 | S. cerevisiae deletion strains, locus YLL001W, strain dnm1, active compounds read low 1.01 | S. cerevisiae deletion strains, locus YLL026W, active compounds read low 0.991 | S. cerevisiae deletion strains, locus YLL041C, strain sdh2, active compounds read low 0.992 | S. cerevisiae deletion strains, locus YLR027C, strain aat2, active compounds read low 0.99 | S. cerevisiae deletion strains, locus YLR039C, strain RIC1, active compounds read low 1.06 | S. cerevisiae deletion strains, locus YLR058C, strain SHM2, active compounds read low 1.01 | S. cerevisiae deletion strains, locus YLR102C, strain apc9, active compounds read low 1.01 | S. cerevisiae deletion strains, locus YLR113W, strain HOG1, active compounds read low 0.983 | S. cerevisiae deletion strains, locus YLR221C, strain rsa3, active compounds read low 0.992 | S. cerevisiae deletion strains, locus YLR258W, strain gsy2, active compounds read low 0.99 | S. cerevisiae deletion strains, locus YLR262C, strain YPT6 (second series), active compounds read low 1.02 | S. cerevisiae deletion strains, locus YLR262C, strain YPT6, active compounds read low 1.06 | S. cerevisiae deletion strains, locus YLR268W, strain sec22, active compounds read low 1.03 | S. cerevisiae deletion strains, locus YLR320W, strain mms22, active compounds read low 0.994 | S. cerevisiae deletion strains, locus YLR330W, strain CHS5, active compounds read low 0.988 | S. cerevisiae deletion strains, locus YLR342W, strain FKS1 (second series), active compounds read low 0.974 | S. cerevisiae deletion strains, locus YLR342W, strain FKS1, active compounds read low 0.995 | S. cerevisiae deletion strains, locus YLR357W, strain rsc2, active compounds read low 0.967 | S. cerevisiae deletion strains, locus YLR370C, strain arc18, active compounds read low 1.01 | S. cerevisiae deletion strains, locus YLR371W, strain rom2, active compounds read low 1.01 | S. cerevisiae deletion strains, locus YLR384C, strain iki3, active compounds read low 0.997 | S. cerevisiae deletion strains, locus YLR418C, strain cdc73, active compounds read low 1.04 | S. cerevisiae deletion strains, locus YML016C, strain PPZ1, active compounds read low 1 | S. cerevisiae deletion strains, locus YML032C, strain rad52, active compounds read low 1.01 | S. cerevisiae deletion strains, locus YML120C, strain ndi1, active compounds read low 0.994 | S. cerevisiae deletion strains, locus YML124C, strain tub3, active compounds read low 1.01 | S. cerevisiae deletion strains, locus YMR058W, strain fet3, active compounds read low 1 | S. cerevisiae deletion strains, locus YMR078C, strain ctf18, active compounds read low 1.01 | S. cerevisiae deletion strains, locus YMR125W, strain sto1, active compounds read low 0.993 | S. cerevisiae deletion strains, locus YMR129W, active compounds read low 1 | S. cerevisiae deletion strains, locus YMR205C, strain PFK2, active compounds read low 0.98 | S. cerevisiae deletion strains, locus YMR223W, strain ubp8, active compounds read low 1 | S. cerevisiae deletion strains, locus YMR231W, strain pep5, active compounds read low 0.995 | S. cerevisiae deletion strains, locus YMR263W, strain SAP30, active compounds read low 1.01 | S. cerevisiae deletion strains, locus YMR307W, strain GAS1, active compounds read low 1.02 | S. cerevisiae deletion strains, locus YNL067W, strain RPL9B, active compounds read low 1.01 | S. cerevisiae deletion strains, locus YNL071W, strain lat1, active compounds read low 1 | S. cerevisiae deletion strains, locus YNL128W, strain TEP1, active compounds read low 1.01 and 0.998 | S. cerevisiae deletion strains, locus YNL153C, strain GIM3, active compounds read low 1 | S. cerevisiae deletion strains, locus YNL175C, strain NOP13, active compounds read low 0.973 | S. cerevisiae deletion strains, locus YNL183C, strain NPR1, active compounds read low 0.924 | S. cerevisiae deletion strains, locus YNL209W, strain ssb2, active compounds read low 1.01 | S. cerevisiae deletion strains, locus YNL224C, strain SQS1, active compounds read low 0.972 | S. cerevisiae deletion strains, locus YNL233W, strain BNI4, active compounds read low 0.982 | S. cerevisiae deletion strains, locus YNL248C, strain rpa49, active compounds read low 1.01 | S. cerevisiae deletion strains, locus YNL250W, strain rad50, active compounds read low 1.01 | S. cerevisiae deletion strains, locus YNL271C, strain bni1, active compounds read low 1.01 | S. cerevisiae deletion strains, locus YNL298W, strain CLA4, active compounds read low 1.02 | S. cerevisiae deletion strains, locus YNL307C, strain MCK1, active compounds read low 1.03 | S. cerevisiae deletion strains, locus YNL322C, strain KRE1 (second series), active compounds read low 0.991 | S. cerevisiae deletion strains, locus YNL322C, strain KRE1, active compounds read low 1 | S. cerevisiae deletion strains, locus YNR049C, strain mso1, active compounds read low 0.988 | S. cerevisiae deletion strains, locus YNR052C, strain pop2, active compounds read low 1.01 | S. cerevisiae deletion strains, locus YOL006C, strain TOP1, active compounds read low 1.05 | S. cerevisiae deletion strains, locus YOL012C, strain htz1 0.911 | S. cerevisiae deletion strains, locus YOL147C, strain pex11, active compounds read low 1.01 | S. cerevisiae deletion strains, locus YOR001W, strain rrp6, active compounds read low 0.997 | S. cerevisiae deletion strains, locus YOR061W, strain CKA2, active compounds read low 1.01 | S. cerevisiae deletion strains, locus YOR069W, strain VPS5, active compounds read low 1.01 | S. cerevisiae deletion strains, locus YOR070C, strain gyp1, active compounds read low 0.997 | S. cerevisiae deletion strains, locus YOR080W, strain dia2, active compounds read low 0.993 | S. cerevisiae deletion strains, locus YOR083W, strain WHI5 (second series), active compounds read low 0.978 | S. cerevisiae deletion strains, locus YOR083W, strain WHI5, active compounds read low 1.01 | S. cerevisiae deletion strains, locus YOR106W, strain vam3, active compounds read low 1.05 | S. cerevisiae deletion strains, locus YOR136W, strain idh2, active compounds read low 1 | S. cerevisiae deletion strains, locus YOR144C, strain elg1, active compounds read low 1 | S. cerevisiae deletion strains, locus YOR184W, strain ser1, active compounds read low 1.03 | S. cerevisiae deletion strains, locus YOR231W, strain MKK1, active compounds read low 0.983 | S. cerevisiae deletion strains, locus YOR265W, strain rbl2, active compounds read low 1 | S. cerevisiae deletion strains, locus YOR270C, strain vph1, active compounds read low 1.07 | S. cerevisiae deletion strains, locus YOR290C, strain snf2, active compounds read low 0.923 | S. cerevisiae deletion strains, locus YOR316C, strain cot1, active compounds read low 1.01 | S. cerevisiae deletion strains, locus YPL051W, strain arl3, active compounds read low 1.01 | S. cerevisiae deletion strains, locus YPL055C, strain LGE1, active compounds read low 1 | S. cerevisiae deletion strains, locus YPL078C, strain atp4, active compounds read low 1.01 | S. cerevisiae deletion strains, locus YPL106C, strain sse1, active compounds read low 0.987 | S. cerevisiae deletion strains, locus YPL240C, strain hsp82, active compounds read low 1.01 | S. cerevisiae deletion strains, locus YPL241C, strain CIN2, active compounds read low 0.997 | S. cerevisiae deletion strains, locus YPL256C, strain CLN2, active compounds read low 0.981 | S. cerevisiae deletion strains, locus YPR119W, strain clb2, active compounds read low 1.01 | S. cerevisiae deletion strains, locus YPR141C, strain kar3, active compounds read low 1.02 | S. cerevisiae deletion strains, locus YPR163C, strain tif3, active compounds read low 1.01 | S. cerevisiae deletion strains, locus YPR167C, strain met16, active compounds read low 1.01 | S. cerevisiae deletion strains, strain wtn01, active compounds read low 1.01 | S. cerevisiae strains, strain wild type, active compounds read low 1

— PubChem BioAssay AID1159580 (chemical genetic matrix, 2015)
